# Most compounds without a hit are left out; they make up all but 17% or so of the library.
# TDP1 cell CPT = DT40-hTDP1 cell growth loss with CPT; actives 12% (n = 420,000); AID 686979; chicken DT40 Tdp1-/-;hTDP1 cells + 20 nM CPT, ATP luminescence, 48 h; Potency, µM (series often up to 46.2 µM), actives largely listed as inhibitors; further: nearly all actives have a fitted effect of over 55% in size
#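 Chicken DT40 Tdp1-/- cells complemented with human TDP1, 400 cells/well, exposed to compounds plus 20 nM camptothecin for at least 48 h at 37 C; viability read as ATP content by CellTiter-Glo luminescence.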
# DT40 TDP1 no CPT = qHTS for Inhibitors of human tyrosyl-DNA phosphodiesterase 1 (TDP1): qHTS in cells in absence of CPT; DT40 Tdp1-/- hTDP1 cells, no CPT, ATP luminescence, 48 h; actives 15% (n = 420,000); Potency, µM (doses to about 46.2 µM), most hits filed as inhibitors; further: nearly all actives have a fitted effect of over 55% in size
#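 No-CPT arm: Tdp1-/-;hTDP1 DT40 cells (400/well) plus compounds, incubated ≥48 hr at 37 °C. Readout CellTiter-Glo luminescence.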
# ClpP mod = qHTS Assay for Activators of ClpP | purified B. subtilis ClpP, FRET peptide cleavage, 20 min | ATP-dependent Clp protease proteolytic subunit (Bacillus subtilis (strain 168)), P80244 | Potency, µM (titrated, usually from 57.5 µM) | AID 651965, 2013 | actives 1.9% (n = 340,000); active means well fitted falling curve with a large enough effect; inconclusive means small, poorly fitted or top-dose-only effect; inactive means no such curve, though single readings can be large or run the other way; further: the source files actives as falling curves though it sought activators and does not explain the sign; nearly all actives have a fitted effect of over 65% in size
# Target sequence (P80244 whole entry, looked up): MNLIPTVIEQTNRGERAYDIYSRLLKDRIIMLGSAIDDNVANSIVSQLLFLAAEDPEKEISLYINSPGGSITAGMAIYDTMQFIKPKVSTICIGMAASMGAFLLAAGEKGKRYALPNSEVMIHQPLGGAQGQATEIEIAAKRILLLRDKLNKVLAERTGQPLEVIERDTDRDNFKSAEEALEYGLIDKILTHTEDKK
#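 FRET quenching reversal measured ClpP activation: 10 microg/mL B. subtilis ClpP at pH 8 with the FRET-FV decapeptide, read at 430 nm after 320 nm excitation. The 20-min minus 0-min signal was scaled between DMSO/no-enzyme wells and ADEP (5.8 microM final).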
# TDP1 inh = TDP1 (human) enzyme inhibition; Potency, µM (titrated, usually from 130 µM), actives largely listed as inhibitors; actives 0.28% (n = 350,000); recombinant TDP1, AlphaScreen DNA substrate cleavage; AID 485290; Q9NUW8; further: nearly all actives have a fitted effect of over 40% in size
#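 Compounds were preincubated with Tdp1 (1 nM final) for 15 min at room temperature before substrate (15 nM final) started a 5 min reaction; beads (10 ug/ml final) were then added for 10 min before AlphaScreen detection.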
# Hits are given with their value; 0 = inactive; ? = inconclusive; - = not tested or not shown; ! = a repeat was not active. Unless noted, the call rests on the fitted dose curve; in most records, active means well fitted curve in the direction sought with a large enough effect; inconclusive means small, poorly fitted or top-dose-only effect, or another doubt; inactive means no such curve, though single readings can be large; an effect the other way counts as inactive or inconclusive.
SMILES,TDP1 cell CPT,DT40 TDP1 no CPT,ClpP mod,TDP1 inh
COc1ccc2c(c1)c1nc3n(c(=O)c1n2CC(=O)Nc1ccccc1)CCCS3,0,0,0,0
NC(Cc1ccc(C(F)(F)F)cc1)c1csc(Nc2cc(Oc3ccccc3)ncn2)n1 (stereo not drawn),?,?,0,-
CCN1C(=O)[C@@H]2[C@@H](c3ccc(-c4ccc(F)cc4)c(OC)c3)N3CCC[C@@]3(C(=O)OC)[C@@H]2C1=O,23µM,?,0,0
CSc1nnc(NC(=O)c2ccc(S(=O)(=O)N3CCOCC3)cc2)s1,0,0,0,0
O=C(Cn1c(=O)oc2cc(S(=O)(=O)N3CCCCC3)ccc21)NCc1ccc(Cl)cc1,9.2µM,7.3µM,0,0
CN1CCCC2(CCN(S(=O)(=O)c3ccccc3)CC2)C1,0,0,-,-
CC(NC(=O)c1ccccc1NS(=O)(=O)c1ccc(CCC(=O)O)cc1)c1ccccc1 (stereo not drawn),0,0,28µM,0
COc1cccc(N2CCN(C(=O)c3cc4c(=O)n(Cc5ccccc5)ccc4nc3C)CC2)c1,16.4µM!,?,0,0
Cc1ccc(C2CC(=O)C=C(NCC(C)C)C2)cc1 (stereo not drawn),?,21µM,0,0
CCN(CC)C(=O)/C(=C/c1cn(S(=O)(=O)N(C)C)c2ccccc12)NC(=O)c1ccc(OC)cc1,?,21µM,-,0
CCOC(=O)C1CCN(C(=O)CCC2CCCC2)CC1,0,0,0,0
CN(C)c1ccc(Cc2cc3c(O)ccc(O)c3cc(Cc3ccc(N(C)C)cc3)c2=O)cc1,3.7µM,4.1µM,0,-
O=C(c1cccc(C(=O)N2CCN(c3ccccc3)CC2)c1)N1CCN(c2ccccc2)CC1,?,15µM,0,0
CC(=O)N1CCN(c2nc3c(F)cc(F)cc3s2)CC1,0,0,0,0
Cc1ccc(NC(=O)CN(C)C(=O)Cc2ccc3c(c2)CCC3)cc1,?,0,0,0
COc1ccc2[nH]c(=O)c(CN(Cc3nnnn3Cc3ccccc3)CC3CCCO3)cc2c1 (stereo not drawn),12µM,?,28µM,0
CCc1cc2c(SCC(=O)NC3CCCC3)ncnc2s1,?,?,0,-
Cc1occc1C(=O)Nc1ccc(OCc2ccccc2)cc1,0,16.4µM,-,0
CC(=O)c1ccc(NC(=O)c2ccc3c(c2)nnn3C2CCCC2)cc1,0,0,0,0
CCc1ccc(OCC2NCCc3cc(OC)c(OC)cc32)cc1 (stereo not drawn),?,18µM,0,0
Cc1ccnc(SCC(=O)Nc2c(C)n(C)n(-c3ccccc3)c2=O)n1,0,0,0,0
CN1CCN(C2(CNC(=O)c3ccc([N+](=O)[O-])cc3)CCCCC2)CC1,0,0,0,0
Cc1ccc(NC(=O)Cn2cc(C=O)c3ccccc32)cc1,?,0,0,-
CCOc1ccc2ccccc2c1CNc1nnnn1CC,0,0,-,-
CCOc1ccc(-c2cn(-c3ccccc3OC)c(=S)[nH]2)cc1,?,18µM,-,-
SMILES,TDP1 cell CPT,DT40 TDP1 no CPT,ClpP mod,TDP1 inh
COc1ccc(-c2nc(SCCOc3ccccc3Cl)n3[nH]c(=O)cc3n2)cc1,21µM,?,0,0
O=C(NC1CCN(Cc2ccccc2)CC1)C1CCCN(c2nnc(-n3cccc3)s2)C1 (stereo not drawn),?,?,0,0
Cc1ccc(S(=O)(=O)N(CC(=O)c2ccccc2)C(=O)N2CCN(C)CC2)cc1,?,0,0,-
OCCOCCNc1ncnc2c1cnn2-c1ccc(Cl)cc1,0,?,31.6µM,0
O=c1c(-c2cc(F)cc(F)c2)nc2cnc(N3CCOCC3)nc2n1C1CC1,0,0,-,-
Cc1ccccc1Cn1nnc2c(=O)[nH]c(C3CCCN(C(=O)c4ccc(C(C)(C)C)cc4)C3)nc21 (stereo not drawn),?,26µM,0,0
Cc1cc(C)cc(N(C)S(=O)(=O)c2nnc(NC(=O)COc3ccc(Cl)cc3)s2)c1,0,0,0,0
O=C(CCOc1ccccc1)N(Cc1cccnc1)c1nc2c(F)cc(F)cc2s1,18µM,26µM,0,0
COc1ccc(-c2noc(CN3CCN(c4ccccc4)CC3)n2)cc1,?,0,0,0
CC(C)(O)C(=O)N=Nc1c(O)[nH]c2ccccc12,0,0,-,0
